Compound activity (PubChem BioAssay)
In the library only some 12% were active in any assay of this set; here they are far more common.
G9a block: qHTS Assay for Inhibitors of Histone Lysine Methyltransferase G9a | Histone-lysine N-methyltransferase EHMT2 (Homo sapiens), Q96KQ7 | G9a H3K9 monomethylation, AlphaScreen, 2 h | Potency, µM (top dose mostly 102 µM), for inactives: at the top dose activity, negative = inhibition, actives largely listed as inhibitors | 350,000 tested, 8.8% active; further: on the % scale 0 is the no-effect control and ±100 the full control effect; nearly all actives have a fitted effect of over 75% in size
Target sequence (Q96KQ7 913-1193 limits assumed): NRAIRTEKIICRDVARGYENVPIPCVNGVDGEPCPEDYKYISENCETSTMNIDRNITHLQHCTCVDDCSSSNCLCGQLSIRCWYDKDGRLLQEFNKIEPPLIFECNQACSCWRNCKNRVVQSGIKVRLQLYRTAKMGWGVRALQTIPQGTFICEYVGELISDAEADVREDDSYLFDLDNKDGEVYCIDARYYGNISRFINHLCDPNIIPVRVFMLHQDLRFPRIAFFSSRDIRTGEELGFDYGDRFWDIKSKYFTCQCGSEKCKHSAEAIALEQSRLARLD
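Methyltransferase reactions run at room temperature for 2 h (20 nM enzyme, 500 nM biotin-H3K9 peptide, 20 uM SAM) after a 15 min compound preincubation; product detected by AlphaScreen beads and anti-H3K9me1 antibody.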
L3MBTL1 inh: qHTS Assay for the Inhibitors of L3MBTL1. Potency, µM (highest dose often 57.1 µM), for inactives: top-dose activity, negative = inhibition, hits mostly inhibitors. AID 485360, 2010. Lethal(3)malignant brain tumor-like protein 1 (Homo sapiens), Q9Y468. 230,000 tested, 0.66% active. AlphaScreen L3MBTL1–H3K9me1 peptide binding; further: on the % scale 0 is the no-effect control and ±100 the full control effect; nearly all actives have a fitted effect of over 60% in size
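Read-out is AlphaScreen signal from streptavidin donor and nickel chelate acceptor beads (10 ug/mL final each) bridging L3MBTL1 (50 nM) and biotinylated K9-monomethylated H3(1-15) peptide (75 nM), after 30 min compound exposure at room temperature.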
BAZ2B inh: qHTS Assay for Inhibitors of BAZ2B. Bromodomain adjacent to zinc finger domain protein 2B (Homo sapiens), Q9UIF8. AlphaScreen BAZ2B-H3K14Ac peptide displacement. Potency, µM (titrated, usually from 114 µM), inactives show at the highest dose activity change, negative = inhibition, actives largely listed as inhibitors. 360,000 tested, 4.4% active; further: on the % scale 0 is the no-effect control and ±100 the full control effect; nearly all actives have a fitted effect of over 60% in size
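Inhibition is scored as reduced AlphaScreen emission. The BAZ2B/b-H3(5-23)K14Ac complex (50 nM each) in PBS pH 7.4, 0.01% Tween-20 meets compound (up to 110 uM) for 30 min at RT before bead addition.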
JMJD2A Tudor inh: qHTS Assay for Inhibitors of JMJD2A-Tudor Domain; Lysine-specific demethylase 4A (Homo sapiens), O75164; AlphaScreen JMJD2A-Tudor / H3K4me3 peptide binding; AID 504339, 2011; Potency, µM (titrated, usually from 114 µM), inactives show at the highest dose activity change, negative = inhibition, hits mostly inhibitors; 390,000 tested, 4.4% active; further: on the % scale 0 is the no-effect control and ±100 the full control effect; nearly all actives have a fitted effect of over 50% in size
Sfp PPTase inh: qHTS Assay for Inhibitors of Bacillus subtilis Sfp phosphopantetheinyl transferase (PPTase). 4'-phosphopantetheinyl transferase ffp (Bacillus subtilis), Q9F4F7. Biochemical Sfp PPTase activity, qHTS. Potency, µM, without a hit: largest response in the series, negative = inhibition, usual class: inhibitors. 310,000 tested, 3.5% active. AID 1490, 2009;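 further: the enzyme is Sfp with the accession as filed and its product quenches rhodamine fluorescence; 0% = enzyme reaction without inhibitor and -100% = no enzyme wells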
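Buffer: 50 mM Hepes-Na pH 7.6, 10 mM MgCl2, 0.01% Nonidet P-40, 0.01% BSA. Enzyme 15 nM, pre-exposed to compound 15 min; substrates then added and fluorescence change tracked over 30 min.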
HP1b chromo inh: HTS for Inhibitors of HP1-beta Chromodomain Interactions with Methylated Histone Tails | AlphaScreen HP1-beta / biotin-H3K9me3 peptide binding | Potency, µM (top dose mostly 114 µM), for the others: at the highest dose activity change, negative = inhibition, most hits filed as inhibitors | 390,000 tested, 0.56% active | AID 540317, 2011; further: nearly all actives have a fitted effect of over 70% in size
Target sequence (P83916 whole entry, looked up): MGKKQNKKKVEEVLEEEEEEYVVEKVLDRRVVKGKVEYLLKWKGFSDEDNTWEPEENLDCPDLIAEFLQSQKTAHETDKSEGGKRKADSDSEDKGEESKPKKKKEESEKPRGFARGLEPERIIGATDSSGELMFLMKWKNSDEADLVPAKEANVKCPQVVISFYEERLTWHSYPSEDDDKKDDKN
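Compound inhibition of the preformed complex between 50 nM HP1-beta and 50 nM biotinylated H3K9me3 peptide was read by AlphaScreen. Buffer was PBS pH 7.4 with 0.01% Tween-20. Incubations ran 30 min at room temperature, with 10 ug/mL donor/acceptor beads.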
An asterisk follows results filed as active; ? = inconclusive; / = no result given; [ ] = remark or other dose. The call rests on the fitted dose curve; in most records, active means well fitted curve in the direction sought with a large enough effect; inconclusive means small, poorly fitted or top-dose-only effect, or another doubt; inactive means no such curve, though single readings can be large; an effect the other way counts as inactive or inconclusive. Potency means the concentration at half of the fitted maximal effect.

SMILES	G9a block	L3MBTL1 inh	BAZ2B inh	JMJD2A Tudor inh	Sfp PPTase inh	HP1b chromo inh
CC1(C)CC(=O)C(C(C2=C(O)CC(C)(C)CC2=O)c2cccs2)C(=O)C1 (configuration not stated)	45µM*	4%	3%	-19%	22µM*	21%
CCOC(=O)C(=O)Nc1nnc(C2CCCCC2)s1	8.9µM*	/	-14%	-8%	?	-10%
CCCCN(C)CCCNC(=O)Cn1nc(CC)n2c(cc3sc(C)cc32)c1=O	-5%[59 µM]	/	3%	18%	/	39%
O=C1Nc2ccccc2/C1=N\N=C\c1ccc(O)c(O)c1	/	?	40µM*	?	?	32µM*
CN(C(=O)CSc1nc2ccccc2s1)c1c(N)n(Cc2ccccc2)c(=O)[nH]c1=O	25µM*	/	-3%	-15%	-13%	25%
CC(=O)NC(c1ccc(C)cc1)c1cc([N+](=O)[O-])c2cccnc2c1O (configuration not stated)	35µM*	5µM*	4.5µM*	14µM*	?	-21%
CCCCCCCCCCCCCCCC(=O)OC(CO)CO	/	/	/	/	12%	/
N#Cc1ccc2c(c1)NC(=O)C1CCCN21 (configuration not stated)	14µM*	/	-29%	-10%	-5%	23%
COc1ccc(CNC(=O)CN(c2ccccc2OC)S(=O)(=O)c2ccc(C)cc2)cc1	?	/	-12%	?	/	20%
Cc1cc(/C=C2/C(=O)N(C)C(=S)N2C)ccc1N1CCCC1	8.9µM*	-5%[11.4 µM]	14µM*	14µM*	-8%	35µM*
CCCCn1c(=N)c(S(=O)(=O)c2ccc(Cl)cc2)cc2c(=O)n3cccc(C)c3nc21	-5%[59 µM]	/	8%	16%	/	58%
CCCCCCCC/C=C\CCCCCCCC(=O)OCC(CO)OC(=O)CCCCCCC/C=C\CCCCCCCC (configuration not stated)	-3%[59 µM]	/	/	/	10%	/
CCC(C)(C)n1nnnc1C(c1ccc2ncccc2c1)N1CCN(c2nc3ccccc3s2)CC1 (configuration not stated)	?	-2%	-10%	-36%	-14%	2%
COC(=O)CCC(=O)OC1(C)C(=O)C2=CN(C(CO)CO)C(c3ccc(OC)cc3)=CC2=C(Br)C1=O (configuration not stated)	2%[12.7 µM]	/	?	/	1%	/
Cc1ccc(Sc2c(C)nn(C(C)(C)C)c2OC(=O)CC(C)C)cc1	82%[59 µM]	/	84%	70%	/	93%
Cc1ccc(-c2cc3nc(C)cc(NCc4ccco4)n3n2)cc1	?	0%	-30%	-19%	?	24%
CC1(C)CC(N2CCN(CCO)CC2)=CC(=S)N1	?	-1%	-23%	-3%	50µM*	37%
CSc1ccc(CCNC(=O)C(C)n2nc(C)c3sc4ccccc4c3c2=O)cc1 (configuration not stated)	?	/	?	-23%	/	14%
COC(=O)C1=C(C(=O)OC)[C@@H]2N(C)c3ccc(OC)cc3[C@@]23C[C@@H](C(=O)OC)N(C(C)=O)C3=N1	/	/	/	/	0%	/
C(=N\Nc1ccc2nncn2n1)/c1ccccn1	-4%	5%	-27%	?	32µM*	26%
CC1=C(C(=O)Nc2c(C)cc(C)cc2C)C2(CCN(C(C)C)CC2)OC1=O	-21%[59 µM]	/	-12%	2%	/	37%
CC(=O)c1ccc(-n2nnnc2SCC(=O)NC2CCCCC2)cc1	35µM*	/	-3%	-8%	?	-13%
COc1ccc(OC)c(S(=O)(=O)N/N=C(/C)c2ccc3c(c2)OCO3)c1	32µM*	/	-13%	-1%	14%	49%
Cc1cc(C)cc(NC(=O)c2cnn(-c3ccc(C)c(C)c3)c2C2CCNCC2)c1	?	/	-1%[57.1 µM]	-29%	/	-12%
C/C(=N\Nc1nc2ccccc2nc1C)c1ccccc1O	22µM*	-5%	-13%	-21%	14%	-8%
SMILES	G9a block	L3MBTL1 inh	BAZ2B inh	JMJD2A Tudor inh	Sfp PPTase inh	HP1b chromo inh
COCCCn1c(CCC(=O)O)ccc1-c1cccs1	?	-7%	?	-33%	?	-8%
COc1ccc2c(-c3ccc(OCCN4CCCCC4)cc3)c(-c3ccccc3OC)sc2c1	/	-24%	/	28µM*	/	-34%
CC(=O)c1ccc(N2CCN(S(=O)(=O)c3ccc4c(c3)NC(=O)CC(=O)N4)CC2)cc1	24%	/	-23%	16µM*	23%	-6%
CCNc1ncc2nc(-c3ccccc3)c(=O)n(C)c2n1	5%[0.501 µM]	/	/	/	10%	/
Cc1cc2cc(CNC(=S)NCc3ccccc3)ccc2n1C	?	-9%	25µM*	50µM*	11%	?
CC(C)c1ccc(NC(=O)CSc2nc(=O)n(Cc3ccccn3)c3c2CCC3)cc1	-9%[59 µM]	/	12%	-24%	/	55%
c1ccc(C2(CNc3ccccn3)CCCC2)cc1	50µM*	/	9%	-10%	0%	29%
Cc1ccc(C)c(NC(=O)Cn2cc(C(=O)c3cccs3)c3ccccc32)c1	9%[59 µM]	/	1%	-24%	/	7%
CCCNC(=O)OCc1cccnc1Sc1ccc(C)cc1	29%	-16%	15%	45µM*	10%	4%
COCCNC(=O)CCn1c(=O)c2cc(OC)c(OC)cc2n(CC(=O)Nc2ccc(F)c(Cl)c2)c1=O	-1%[59 µM]	/	-14%	-16%	/	32%
c1ccc(Nc2c(-c3ccccc3)nc3ncccn23)cc1	-19%[59 µM]	/	-24%	-4%	/	3%
CC(C)c1ccccc1-n1c(SCC(=O)c2ccc3c(c2)NC(=O)CO3)nc2ccccc2c1=O	40µM*	4%	-11%	-26%	6%	-3%
